# Rows were chosen to be rich in hits. Some 3.6% of all compounds tested hit in one or more screens of this group.
# MazF activator: activators of E. coli MazEF toxin-antitoxin RNase, primary screen, biochemical, fluorescence, uHTS; activation, % at 20 µM; Endoribonuclease toxin MazF (Escherichia coli (strain K12)), P0AE70; FAM/BHQ RNA-DNA oligo cleavage fluorescence, 5 h; AID 504720, 2011; 350,000 tested, 0.32% active; in the data active means activation above about 50%
# Target sequence (P0AE70 whole entry, looked up): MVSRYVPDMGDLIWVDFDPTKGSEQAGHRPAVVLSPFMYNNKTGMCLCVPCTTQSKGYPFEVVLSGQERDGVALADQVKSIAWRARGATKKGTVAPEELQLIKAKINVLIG
# BoNT F protease: BoNT/F light chain protease inhibitors, primary screen, biochemical, flow cytometry, MLPCN library; 360,000 tested, 0.22% active; AID 588497, 2011; Botulinum neurotoxin type F light chain protease (Clostridium botulinum); Multiplex microsphere protease cleavage assay; inhibition, % at 10 µM; in the data active means inhibition above about 35%, passing the limit was not always enough; inconclusive means no clear call, values can overlap the other calls
# Bead autofluor: compound fluorescence in toxin protease inhibitor counterscreen. compound autofluorescence counterscreen, microsphere flow cytometry; active compounds read high. fluorescence intensity (no concentration beside the values). 360,000 tested, 3.1% active; in the data active means fluorescence intensity above about 16000; inconclusive means no clear call, values can overlap the other calls
# Anthrax LF inh2: Bacillus anthracis LF protease inhibitors, primary screen, biochemical, multiplex microsphere, MLPCN library | multiplex microsphere protease cleavage assay | inhibition, % at 10 µM | 360,000 tested, 0.12% active | AID 588501, 2011
# BoNT-A LC inh2: BoNT/A light chain protease inhibitors, primary screen, biochemical, flow cytometry, MLPCN library | multiplex microsphere protease substrate cleavage | 360,000 tested, 0.17% active | AID 588499, 2011 | Botulinum neurotoxin type A light chain protease (Clostridium botulinum A str. ATCC 3502) | inhibition, % at 10 µM
# A number is an active result; - = inactive; ? = inconclusive; . = no result given; + = active, no number. Unless noted, no stated cut-off is given here; in the data, active means inhibition above about 30%; inconclusive means no clear call, values can overlap the other calls; inactive means below that.
SMILES,MazF activator,BoNT F protease,Bead autofluor,Anthrax LF inh2,BoNT-A LC inh2
CCCNC(=O)C(Sc1ccccc1)c1ccccc1 (stereo not given),-,-,-,-,-
CCCNC(=O)c1c(N)n(-c2cccc(OC)c2)c2nc3ccccc3nc12,-,-,20561,-,?
Cc1c(C#N)c2ncnc(-c3ccccc3)c2n1-c1ccccc1,-,-,23956,-,-
CC(C)NC(=O)N(C)C[C@H]1OCc2cnnn2CCCC(=O)N([C@H](C)CO)C[C@H]1C,-,-,-,-,-
Cc1ccc(NC(=O)CSc2ncn(-c3ccccc3)n2)cc1C,-,-,-,-,-
O=C(O)c1cccc(NC(=O)C2C3C=CC(C3)C2C(=O)O)c1 (stereo not given),-,.,.,.,.
O=c1c2cc(N3CCOCC3)ccc2[nH]c(=S)n1CCCN1CCCC1,-,-,-,-,-
COc1ccc(NC(=O)C[C@@H]2C(=O)N(c3ccc(OC)cc3)CC2(C)C)cc1,-,-,-,-,-
CCOC(=O)C1CCN(C(=O)c2[nH]c(C(F)(F)F)nc2-c2ccccc2)CC1,.,-,-,-,-
Cn1c(SCC(=O)N2CCOCC2)nnc1-c1cccc(NC(=O)c2ccccc2F)c1,-,-,20837,-,-
CCOCCCNC(=O)c1cn(CC)c2ccc(S(=O)(=O)N(C)C3CCCCC3)cc2c1=O,-,-,-,-,-
CN1C(=O)Cc2cc(S(=O)(=O)N3CCN(c4ccccc4F)CC3)ccc21,-,-,-,-,-
CCCN(CCC)S(=O)(=O)c1ccc(C(=O)OCCN2C(=O)c3cccc4c(N5CCOCC5)ccc(c34)C2=O)cc1,-,-,-,37,37
CCN(CC)c1ccc(/C=N/N2CCN(Cc3ccc(Cl)cc3)CC2)c(O)c1,-,-,-,-,-
COc1cc2[nH]c(=S)n(C3CC3)c(=O)c2cc1OC,-,-,-,-,-
CN(C(=O)c1cccc(NC(=O)Cc2ccc(NC(=O)C3CCCN(C(=O)C4CCCCC4)C3)cc2)c1)C1CCC1 (stereo not given),-,-,-,-,-
CCOC(=O)c1sc2c(c1C)c(=O)c(C(=O)OCC)cn2CC,-,-,19706,-,-
Cc1cc(C(=O)Nc2nnc(C(F)(F)F)s2)cs1,-,-,-,-,-
COCC(C)NC(=O)c1ccc(N(C)C)cc1 (stereo not given),-,-,17509,-,-
CCC(C)(C)NC(=O)C(c1ccc(O)cc1)N(CCOC)C(=O)CCC(=O)Nc1nccs1 (stereo not given),234.6,-,-,-,-
c1ccc2cc(OCCOCCOc3ccc4ccccc4c3)ccc2c1,-,-,-,-,-
Cc1ccc(C)c(N2N=C(C(=O)OCc3nnc(-c4ccccc4Br)o3)CCC2=O)c1,-,-,-,-,-
Cc1cc(C(=O)CSc2nncn2C)c(C)n1-c1ccccc1,57,-,-,-,-
CC1CCc2c(sc(NC(=O)c3ccccc3C(=O)O)c2C#N)C1 (stereo not given),-,-,-,-,-
CCCNc1nc(Nc2ccc(C)cc2)nc(N2CCCC2)n1,-,-,16266,-,-
SMILES,MazF activator,BoNT F protease,Bead autofluor,Anthrax LF inh2,BoNT-A LC inh2
Cc1nn(-c2ccccc2)c(C)c1/C=N/NC(=O)c1ccccc1O,-,88,-,-,-
CCS(=O)(=O)N1Cc2ccccc2CC1C(=O)N1CCN(c2cccc(C)c2C)CC1 (stereo not given),-,-,23317,-,-
COc1cc(CO)ccc1Oc1nnnn1-c1ccc(C(N)=O)cc1,-,-,16480,-,-
Cc1nn(Cc2c(F)c(F)c(F)c(F)c2F)c(C)c1NC(=O)c1ccc(COc2ccccc2Cl)o1,-,-,19196,-,-
Cc1snc(S(=O)(=O)Cc2c(Cl)cccc2Cl)c1C#N,-,-,25224,-,-
CC(N=Cc1c(O)[nH]c(=O)[nH]c1=O)c1ccccc1 (stereo not given),-,-,17759,-,-
COc1cccc(-c2cc(C(=O)Nc3cc(C)on3)no2)c1,-,-,22051,-,-
O=S(=O)(NC1CCCCCCC1)c1ccccc1F,-,-,-,-,-
O=C(Cn1nc(-c2ccccc2)ccc1=O)NCC1COCCO1 (stereo not given),-,-,19171,-,-
COc1ccc(C(=O)N2CCCC2)cc1S(=O)(=O)N1CCOCC1,-,-,20709,-,-

# Screening data (PubChem)
